According to PubChem BioAssay (NCATS):
Results filed as inconclusive are left out. Activity calls are given as the source filed them. Unless noted, the call rests on the fitted dose curve.

Experiments:
[1] = Dual reporter qHTS for antagonist of Pregnane X Receptor (hPXR) against the NCATS DSHEA and TCM libraries: Fluorescence Readout (AID 1920061; active means well fitted curve in the direction sought with a large enough effect; further: 0% is about no effect)
Outline: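 hPXR-Luc HepG2 cells exposed 24 h at 37 C to compounds with 2 uM rifampicin in antagonist mode; luciferase luminescence measured by ONE-Glo, with CellTiter-Fluor viability read beforehand.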

[2] = qHTS drug screen for cell cycle checkpoint inhibitors in PARPi-resistant BRCA-mutant ovarian cancer cell lines. (AID 1963452); conditions: PEO1/OlaR viability, CellTiter-Glo luminescence, 96 h; for Z-AUC: stronger effect = lower value; further: potency means the concentration at half of the fitted maximal effect
Outline: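 PEO1, PEO4 and PEO1/OlaR ovarian cancer cells, 600 per well, exposed 96 h at 37C to a dilution series. Viability read by CellTiter-Glo luminescence, normalized to DMSO and empty wells; activity summarized as Z-AUC.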

[3] = measured here: PEO1 parental Z-AUC

Row | Structure (SMILES) | outcome [1] | Z-AUC [2] | Z-AUC [2, 3] | Z-AUC ([2]; measured here: PEO4 Z-AUC) | Potency [2]
1 | CC(=O)C1=C(O)C=C2Oc3c(C(C)=O)c(O)c(C)c(O)c3[C@]2(C)C1=O | inactive |  |  |  | 
2 | COc1cccc(-c2cc(F)ccc2C2Cc3nc(N)nc(C)c3C(=O)N2)n1 (stereo not given) |  | -1.35 (inactive) | -1.35 | -0.552 | 
3 | Cc1cc(C(=O)Nc2cc(Nc3ccc4c(/C=C/c5ccccn5)n[nH]c4c3)ccc2F)n(C)n1 |  | -1.04 (inactive) | -0.196 | -0.912 | 
4 | CN[C@H]1CC[C@@H](c2ccc(Cl)c(Cl)c2)c2ccccc21 |  | 0.0758 (inactive) | 0.141 | -0.265 | 
5 | O=C(O)CC(O)(CC(=O)O)C(=O)O | inactive |  |  |  | 
6 | C=C1[C@H]2CC[C@H](C(=O)O)[C@@]23CC[C@H](C3)C1(C)C | inactive |  |  |  | 
7 | CCCCOC(=O)NS(=O)(=O)c1sc(CC(C)C)cc1-c1ccc(Cn2ccnc2)cc1 |  | 0.282 (inactive) | 0.365 | 0.449 | 
8 | COc1ccccc1C(=O)Nc1cc2c(cc1N1CCCC1)n(C)c(=O)n2C |  | -1.16 (inactive) | -0.583 | -0.727 | 
9 | COc1ccc(Cl)c(Nc2ncnc3cc(OCC4CCN(C)CC4)c(OC)cc23)c1 |  | -1.39 (inactive) | -0.765 | -1.02 | 
10 | NCCOc1cc(C(=O)Nc2cc(OCCN)c3ccccc3n2)nc(C(=O)Nc2cc(OCCN)c3ccccc3n2)c1 |  | -0.0869 (inactive) | -0.747 | -0.493 | 
11 | COc1ccc(-n2c(SCCCN3C(=O)c4cccc5cccc(c45)C3=O)nnc2-c2ccncc2)cc1 |  | 0.836 (inactive) | 0.296 | 0.916 | 
12 | O=C([C@@H](Cc1cccc(C(F)(F)F)c1)NS(=O)(=O)c1cc(F)c2c(c1)CCNC2)N1CCCC1 |  | -0.343 (inactive) | -0.218 | -0.109 | 
13 | Cc1nc(-c2cn3c(n2)-c2ccc(-c4cnn(C(C)(C)C(N)=O)c4)cc2OCC3)n(C(C)C)n1 |  | -1.26 (inactive) | -0.764 | -0.716 | 
14 | O=C(NCC(=O)N1CCCC1)Nc1ccc2cnccc2c1 |  | -0.618 (inactive) | -0.349 | -1.01 | 
15 | Cn1ncc2cc(-c3cnc(N)c(Cl)c3N3CCC4(CCNC4=O)CC3)ccc21 |  | -0.513 (inactive) | -0.91 | -1.02 | 
16 | C[C@@H]1CN(CC(=O)N2CC(C)(C)c3ncc(Cc4ccc(F)cc4)cc32)[C@@H](CN2CCOC[C@H]2C)CN1 |  | 1.68 (inactive) | 0.908 | 0.0229 | 

Row | Structure (SMILES) | outcome [1] | Z-AUC [2] | Z-AUC [2, 3] | Z-AUC ([2]; measured here: PEO4 Z-AUC) | Potency [2]
17 | CS(=O)(=O)Nc1cc2occ(NC=O)c(=O)c2cc1Oc1ccccc1 |  | 0.738 (inactive) | 0.631 | 0.731 | 
18 | Cc1[nH]c2ccccc2c1CCNCc1ccc(/C=C/C(=O)NO)cc1 |  |  | -1.48 | -1.35 | 77.6 nM (active)
19 | CCc1cc(C(N)=O)ccc1-n1nc(C(C)C)c2c(-n3cnc(-c4cnn(C)c4)c3)ccnc21 |  | -0.734 (inactive) | -1.82 | -1.2 | 
20 | CCOC(=O)[C@@]1(CCCCCCOc2ccc(Cl)cc2)CO1 |  | 1.19 (inactive) | 1.19 | 1.21 | 
21 | O=C(c1c(F)ccc(NS(=O)(=O)N2CC[C@@H](F)C2)c1F)c1c[nH]c2ncc(-c3cnc(C4CC4)nc3)cc12 |  | -0.0874 (inactive) | 0.401 | 0.486 | 
22 | C1=C/COCc2cc(ccc2OCCN2CCCC2)Nc2nccc(n2)-c2cccc(c2)COC/1 |  | -1.05 (inactive) | -1.19 | -0.941 | 
23 | COc1c(C)cc(NC(=O)c2nn(Cc3ccc(F)cc3)c3c2CN(C(=O)c2ccc[nH]2)C[C@]3(C)C(N)=O)cc1C |  | -0.421 (inactive) | -0.262 | -0.568 | 
24 | CC(C)C[C@H](CO)Nc1nc(S[C@@H](C)c2ccccc2)nc2nc(N)sc12 |  | -0.387 (inactive) | -0.481 | -0.0726 | 
25 | CCn1c(=O)c(-c2ccc(Cl)cc2Cl)cc2cnc(Nc3ccc(N4CCNCC4)c(F)c3)nc21 |  | -0.749 (inactive) | -0.47 | -0.502 | 
26 | Cc1cnc(-c2ccccc2C(C)C)nc1NCc1ccc(-n2ccnn2)cc1 |  | 1.08 (inactive) | 1.04 | 1.31 | 
27 | Cc1[nH]c(/C=C2\C(=O)Nc3ccc(F)cc32)c(C)c1C(=O)NCCN1CCCC1 |  | 0.66 (inactive) | 0.734 | 0.596 | 
28 | COc1ccc2nc3n[nH]c(C)c3c(NCCOCCO)c2c1 |  | -0.331 (inactive) | 0.387 | 0.00576 | 
29 | COc1ccc(-c2cnc3c(-c4cccc5ncccc45)cnn3c2)cc1 |  | -0.651 (inactive) | -0.725 | -0.465 | 
30 | CCCCCCCCCC(=O)O | inactive |  |  |  | 
31 | O=C(Nc1ccc2[nH]nc(-c3ccncc3)c2c1)[C@@H]1CCN(CC(=O)N2CCN(c3ccc(-c4ncccn4)cc3)CC2)C1 |  | -0.198 (inactive) | -1.04 | -0.706 | 
